Assay outcomes as filed in PubChem BioAssay.
Most compounds without a hit are left out; they make up all but 4.1% or so of the library.
ALR H2O2 inh = inhibitors of human sulfhydryl oxidase ALR; 3.8% of 290,000 active; inhibition, % (concentration not given with the values); purified ALR, DTT oxidation, H2O2 HRP-luminol luminescence; P55789;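 active = mean replicate inhibition above about 79%, with every replicate also reaching it, limit read from the data; inconclusive = only one of the two criteria met; inactive = mean below limit and not every replicate reaching it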
Target sequence (P55789 whole entry, looked up): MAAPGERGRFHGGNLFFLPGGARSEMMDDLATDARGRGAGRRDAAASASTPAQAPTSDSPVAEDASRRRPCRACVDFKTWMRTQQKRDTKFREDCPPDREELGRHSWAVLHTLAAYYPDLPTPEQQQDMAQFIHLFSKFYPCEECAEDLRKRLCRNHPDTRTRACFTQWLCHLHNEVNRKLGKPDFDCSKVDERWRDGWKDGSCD
PfM18AAP inh = PfM18AAP enzyme inhibition. 1.2% of 290,000 active. recombinant PfM18AAP, H-Glu-NHMec fluorogenic cleavage. inhibition, % at 7.35 µM;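 active = inhibition above the campaign mean inhibition over all tested compounds plus 3 SD, cut at about 28% in these data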
PolyA inhibitor = blocks polyadenylation in yeast reporter cells; S. cerevisiae SKY197-pL101 polyadenylation reporter, beta-gal luminescence; efflux-impaired pdr1/pdr3 knockout yeast; score 100 = 6 SD above DMSO; activity score, % at 12 µM; 0.02% of 300,000 active;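 active = lowest replicate activity score at least 50, where 100 means six control SD above control mean; inconclusive = lowest score under 50 but half or more replicates reach 50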;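 note: yeast exposed to compound for 9 h at 30 °C; higher score means more reporter readthrough which indicates perturbed polyadenylation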
IDE cell inh = cellular human IDE inhibition; HEK cells, FAbetaB cleavage, fluorescence polarization; 0.41% of 320,000 active; AID 434962; inhibition, % at 5.59 µM; P14735;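 active = percent inhibition above the average of all tested compounds plus 3 SD, set per screening campaign, cut at about 16% in these data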;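 note: IDE supplied by intact live HEK cells; FP after avidin binding of uncleaved biotin substrate so inhibition keeps polarization high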
IDE cell activ = boosts human insulin-degrading enzyme activity in HEK cells | FAbeta-B cleavage, fluorescence polarization; 0% vehicle, 100% cell-free pure enzyme wells | AID 493087 | activation, % at 5.96 µM | 0.073% of 340,000 active;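 active = activation above the mean of all tested compounds plus 3 SD, set per screening campaign, cut at about 17% in these data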
CaV13 ICDI inh = Primary screen for inhibitors of IQ motif and Ca2+-dependent inactivation inhibitor domain binding in CACNA1D, Förster resonance energy transfer in living cells, …; HEK cells, CFP/YFP FRET ICDI-IQ, plate reader, 10 min; percent FRET-ratio fall versus neutral wells; inhibition, % at 12.3 µM; 0.098% of 340,000 active;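 active = mean replicate inhibition of at least 30% and at least 1% of replicates passing that level; inconclusive = only one of the two criteria is met; inactive = neither criterion is met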
Each line names hits and unclear results; the compound was inactive in the other large screens.

CCOc1ccccc1N1CSC2=C(C#N)C(c3c(OC)ccc4ccccc34)CC(=O)N2C1 (centres undefined)	PfM18AAP inh 37
O=C1C(Cl)=C(Nc2ccc3cn[nH]c3c2)C(=O)c2ccccc21	PfM18AAP inh 47
CC1(C(=O)OCC(=O)NCCNC(=O)COC(=O)C2(C)CC2(Cl)Cl)CC1(Cl)Cl (centres undefined)	none
C/C(=N\Nc1ccccn1)c1ccc(OC(F)F)cc1	ALR H2O2 inh 89
Cc1cc(SCC(=O)NC(=O)NCc2ccco2)nc2c(C)cccc12	none
O=C(Nc1nc(-c2cc3ccccc3oc2=O)cs1)c1ccco1	none
Brc1ccc(-c2noc3c2-c2nc(C4CCCCC4)sc2CC3)cc1	PolyA inhibitor inconclusive (no result: PfM18AAP inh)
O=C(O)C(=O)Cc1c[nH]c2ccccc12	none (no result: CaV13 ICDI inh)
O=C(O)c1ccc2noc(-c3ccccc3)c2c1	none (no result: CaV13 ICDI inh)
COC(=O)c1cccc(NC(=O)CN2CCN(c3ccc(OC)cc3)CC2)c1	ALR H2O2 inh 88
NC1=NC(c2cn[nH]c2-c2ccc(F)cc2)n2c(nc3ccccc32)N1 (centres undefined)	none (no result: IDE cell activ)
CN(C)/C=C1\N=C(c2cccs2)OC1=O	ALR H2O2 inh 93
O=c1c2ccccc2nc(/C=C/c2ccccc2)n1CCc1ccccc1	none
CC(C)n1cnnc1SCC(=O)Nc1ccc(N2CCCCC2)cc1	ALR H2O2 inh 98.8, PolyA inhibitor inconclusive (no result: PfM18AAP inh)
COc1ccc2c(c1)N(C[C@H](C)CN(C)C)c1ccccc1S2	none (no result: ALR H2O2 inh, PfM18AAP inh, PolyA inhibitor, IDE cell inh)
COC(=O)CSc1nc(N)c2c3c(sc2n1)CCCC3	PfM18AAP inh 28.5
CCC(=O)c1ccc(OCC(=O)OCC(=O)N2c3ccccc3CC2C)cc1 (centres undefined)	none (no result: PfM18AAP inh)
Cn1c2ccccc2c2cc(/C=C(\NC(=O)c3ccccc3)C(=O)O)ccc21	ALR H2O2 inh 86
CC(C)(C)OC(=O)NC1CCN(S(=O)(=O)c2ccc3c(c2)OCCO3)CC1	none (no result: ALR H2O2 inh)
COC(=O)C(C(=O)OC)c1ccc(-n2cccc2)cc1	none
CC(NC(=O)CN1CCN(C(=O)c2cccs2)CC1)c1ccc(F)cc1F (centres undefined)	none (no result: PfM18AAP inh, PolyA inhibitor)
NC(=S)N/N=C/c1c[nH]c2ccc(OCc3ccccc3)cc12	ALR H2O2 inh 98.9 (no result: CaV13 ICDI inh)
CCc1ccc2nc(N(CCN(C)C)C(=O)c3ccc4ccccc4c3)sc2c1	none (no result: CaV13 ICDI inh)
COc1ccc(-c2cc(C(=O)Nc3cc(OC)cc(C(=O)Nc4cccc(C(F)(F)F)c4)c3)[nH]n2)cc1	PolyA inhibitor inconclusive (no result: PfM18AAP inh)
COCC(C)NC(=O)c1cc(-c2ccc(O)cc2)on1 (centres undefined)	ALR H2O2 inh 99
CCN1/C(=C\C(C)=O)Sc2ccc(OC)cc21	none (no result: CaV13 ICDI inh)
COCCC(=O)N(Cc1ccc2c(c1)OCO2)C(C(=O)NC1CCCCC1)c1ccncc1 (centres undefined)	PfM18AAP inh 30.0
COC(=O)Cn1c(=NC(=O)c2ccc(OC)cc2)sc2cc(OC)ccc21	none (no result: ALR H2O2 inh)
CCN(CC)c1ccc(NC(=O)COC(=O)c2ccc3ccccc3n2)cc1	ALR H2O2 inh 99
CC(=O)Nc1ccc(SCC(=O)NCC2(N3CCCCC3)CCCCC2)cc1	ALR H2O2 inh 99 (no result: PfM18AAP inh, PolyA inhibitor)
CCn1c(C)nc2cc(N)ccc21	ALR H2O2 inh 98.1
CCOC(=O)c1[nH]c2cc(OC)c(OC)cc2c1NC(=O)CN(C)C1CCCCC1	ALR H2O2 inh 97.0
COc1ccccc1CNC(=O)C1=CCN(S(=O)(=O)c2ccc(C)cc2)CC1	none
O=C(CNS(=O)(=O)c1ccccc1)N/N=C\c1ccc(Cl)cc1	none (no result: ALR H2O2 inh)
CCOC(=O)c1cc2c(ccn2C)n1CC(=O)N(CC)CC	none
Oc1ccc(N2CCN(C(c3ccncc3)c3nnnn3C3CCCC3)CC2)cc1 (centres undefined)	ALR H2O2 inh 100, PfM18AAP inh 37
CN1/C(=C\C=N\O)C(C)(C)c2ccccc21	none
COc1ccc2c(/C=C/c3cc[n+](C)cc3)c[nH]c2c1	none
O=C(Nc1c(Cl)cc(Cl)cc1C(=O)NCCN1CCOCC1)c1cccc([N+](=O)[O-])c1	ALR H2O2 inh 99
CC(=O)c1cc2ccc(O)cc2oc1=O	CaV13 ICDI inh 33.4 (no result: ALR H2O2 inh)
COc1ccc(-c2nc(SC(C)C(=O)Nc3ccc(NC(C)=O)cc3)n[nH]2)cc1 (centres undefined)	ALR H2O2 inh 98 (no result: PfM18AAP inh)
Cc1c(OC(C)C(=O)NCC(O)c2ccccc2)ccc2c3c(c(=O)oc12)CCC3 (centres undefined)	none
COc1ccc(NC2CCCN(C(=O)CCCN3CCCCC3=O)C2)cc1 (centres undefined)	ALR H2O2 inh 99
O=C(CSc1nnnn1C1CC1)N1CCN(c2ccc(O)cc2)CC1	ALR H2O2 inh 99 (no result: PfM18AAP inh, PolyA inhibitor)
COc1cc(/C=C/C(=O)NC(C)C2CC3CCC2C3)cc(OC)c1OC (centres undefined)	none
Cc1c(NC(=O)OCCNC(=O)COc2ccc(Cl)cc2Cl)sc(=S)n1C	ALR H2O2 inh 97
CN(C)CCCCOc1ccccc1-c1ccccc1	PfM18AAP inh 29.3
COc1cccc(-n2cnc3cccc(N)c32)c1	ALR H2O2 inh 87
Brc1ccc([C@H]2CN3CCSC3=N2)cc1	none (no result: PfM18AAP inh)
Cc1ccccc1S(=O)(=O)N(CC(O)CN1CCCCC1)c1ccccc1 (centres undefined)	none
COc1ccc(C(=O)OCc2ccccc2F)cc1S(=O)(=O)N1CCCC1	none (no result: PfM18AAP inh, PolyA inhibitor)
CN1CCN(S(=O)(=O)c2cccc(C(=O)Nc3ccccc3N3CCCC3)c2)CC1	none
Cc1cc(C(=O)N2CCN(c3ccccc3O)CC2)c(C)o1	ALR H2O2 inh 97.7 (no result: PfM18AAP inh)
COc1ccccc1NC(=O)C(C)OC(=O)/C=C/c1ccc2ccccc2n1 (centres undefined)	ALR H2O2 inh 94 (no result: PfM18AAP inh)
Cc1cccc2sc(NC(=O)C3CC3)nc12	none (no result: IDE cell inh)
CN(C)CCCn1c2c(c(SCC(=O)Nc3nccs3)nc1=O)CCC2	ALR H2O2 inh 99 (no result: PfM18AAP inh)
Cc1ccc(S(=O)(=O)c2nc(NN(C)C)sc2Cl)cc1	ALR H2O2 inh 97
CCOC(=O)N1CCC(NC(=O)CSCc2nc(-c3ccc(OC)c(OC)c3)oc2C)CC1	ALR H2O2 inh 98.4
COc1ccc(CCNC(=O)c2ccc3c(c2)NC(=O)C(CSCc2cc(C)ccc2C)N3)cc1OC (centres undefined)	ALR H2O2 inh 99 (no result: IDE cell activ, CaV13 ICDI inh)
CC(C)(C)c1ccc(C(=O)O/N=C(\N)c2ccccc2)cc1	none
O=C(CCN1CCN(c2ccc(Cl)cc2)CC1)Nc1ccccc1F	ALR H2O2 inh 88 (no result: CaV13 ICDI inh)
O=[N+]([O-])c1ccc(CSc2ncnc3ccccc23)cc1	ALR H2O2 inh 98.6
Cc1cccc(NC(=O)CSCC(=O)OCc2ccccn2)c1	ALR H2O2 inh 99 (no result: PfM18AAP inh)
COc1ccc(Cn2nnnc2C(CC(C)C)N2CCC(C(N)=O)CC2)cc1 (centres undefined)	CaV13 ICDI inh 43
CCOc1ccc(NC(=O)CSc2nc(=O)n(CCN3CCOCC3)c3c2CCCC3)cc1	none (no result: PfM18AAP inh)
